Experimental data published in PubChem BioAssay (NCI).
“And” between values parts separate entries of the source, which are not always exact repeats. Identical values can stand only once. The panel holds about 83,000 compounds, 20% with a hit somewhere; the sample as a whole holds those more often.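 Testing used 96-well plates and a 48-hour single-concentration exposure. Example: -40 means 40% of the starting cells died.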 The source made the active and inactive calls. The calls were made as follows: active = growth percent below 10; inactive = the rest.

tested on: MDA-MB-468 breast; experiment: NCI-60 one-dose screen, 48 h (100 = growth as untreated, 0 = no growth, -100 = all killed); conditions: 10 µM unless noted

**Q.** CCN1C(=O)N(CC)C2C1NN=c1s/c(=C3\C(=O)N(CC(C)C)c4ccccc43)c(=O)n12 (stereo not given) was tested. Which growth did it give?
**A.** 6% (active)

**Q.** CCCCn1cnc2c(SCc3ccc([N+](=O)[O-])cc3)nc(N)nc21 was tested. Which growth did it give?
**A.** 80.8% (inactive)

**Q.** With CCNCCNc1cc(-c2ccc(Cl)cc2)c(C#N)c2nc3ccccc3n12 as the compound, how does the growth read?
**A.** -45.3% (active)

**Q.** With O=C(Nc1cccc(-n2cc(-c3ccncc3)c(-c3ccc(Cl)c(O)c3)n2)c1)Nc1ccc(Cl)c(C(F)(F)F)c1 as the compound, how does the growth read?
**A.** -49.5% (active)

**Q.** With Cc1cc(N2CCOCC2)nc(N(CCNc2ccnc3cc(Cl)ccc23)Cc2cccs2)n1 as the compound, how does the growth read?
**A.** -15.2% (active)

**Q.** For CC(C)(C)C(=O)OCOP(=O)(OCOC(=O)C(C)(C)C)C1CC(O)N(O)C1=O (stereo not given), which growth is on record?
**A.** 61% (inactive)

**Q.** With CN(CCNCc1ccccn1)CCNCc1ccccn1 as the compound, how does the growth read?
**A.** -15.6% (active)

**Q.** How did the growth turn out when C[C@]12CC[C@@H]3c4ccc(O)cc4CC[C@H]3[C@@H]1CC[C@@H]2NS(=O)(=O)c1cccc(Br)c1 was run?
**A.** 53.8% (inactive)

**Q.** CN1CCN(Cc2ccc(NC(=O)c3ccc(C(C)(C)C)c(C#Cc4cnc5cccnn45)c3)cc2C(F)(F)F)CC1 was tested. Which growth did it give?
**A.** -6.22% (active)

**Q.** CC(C)=CCC[C@](C)(O)[C@H]1CC[C@]2(C)[C@@H]1CC[C@@H]1[C@@]3(C)CC[C@H](N)C(C)(C)[C@@H]3CC[C@]12C was tested. Which growth did it give?
**A.** 62% (inactive)

**Q.** For Cc1occc1-c1nc2s/c(=C/c3ccc(-c4cc(C(F)(F)F)ccc4Cl)o3)c(=O)n2n1, which growth is on record?
**A.** 108% (inactive)

**Q.** How did the growth turn out when O=C(Nc1ccccc1)Nc1ccc(Nc2ncnc3sc4c(c23)CCCC4)cc1 was run?
**A.** 96.9% (inactive)

**Q.** For COc1ccc(NC(=O)c2cccc(C3CCc4c(cc(OC)c(OC)c4OC)O3)c2)cc1 (stereo not given), which growth is on record?
**A.** 22% (inactive)

**Q.** For C#CCOC(=O)/C=C/c1cn(-c2ccccc2)nc1-c1ccc(OC)cc1, which growth is on record?
**A.** 101% (inactive)

**Q.** Which growth does the source give for COc1cc(-c2cc(/C=C/C(=O)c3ccc(F)c(F)c3)[nH]n2)cc(OC)c1OC here?
**A.** 33.8% (inactive)

**Q.** How did the growth turn out when CC1=CC2C(C(O)CC3(C)C2CC(C)C32OCOC23COCO3)C2(C)C/C(=C/O)C(=O)C=C12 (stereo not given) was run?
**A.** -16.2% (active)

**Q.** Which growth does the source give for COc1ccc(/C=C2\CN(Cc3cn(CCNc4ccnc5cc(Cl)ccc45)nn3)C/C(=C\c3ccc(OC)c(OC)c3)C2=O)cc1OC here?
**A.** -37.7% (active)

**Q.** For CNC(=O)c1cccc(Cn2nc(C)c(NC(=O)c3ccc(COc4ccc(C(F)(F)F)cc4C)cc3)c2C)n1, which growth is on record?
**A.** 3.58% (active)

**Q.** For O=C(COc1ccc(/C=C2\Cc3ccc(Cl)cc3C2=O)cc1)Nc1nccs1, which growth is on record?
**A.** 98.8% (inactive)

**Q.** With Cc1onc(-c2c(F)cccc2Cl)c1-c1ncc(-c2ccc(Cl)cc2)o1 as the compound, how does the growth read?
**A.** 66.2% (inactive) and 23.7% (inactive)

**Q.** Which growth does the source give for CC(=O)Nc1ncc(S(=O)(=O)c2ccc([N+](=O)[O-])cc2)s1 here?
**A.** 107% (inactive)

**Q.** Which growth does the source give for CC(C)N(C(=S)SSC(=S)N(C(C)C)C(C)C)C(C)C here?
**A.** 110% (inactive)

**Q.** COc1c(C2CC(=O)Nc3c2cnn3Cc2ccco2)cc2c(c1OC)OCO2 (stereo not given) was tested. Which growth did it give?
**A.** 16.2% (inactive)

**Q.** With N=C(N)c1ccc(-c2ccc(-c3ccc4ccccc4c3)s2)s1 as the compound, how does the growth read?
**A.** -16.3% (active)

**Q.** With CC(=O)Nc1cccc(Nc2nc(N[C@H](C)c3ccccc3)c3ccccc3n2)c1 as the compound, how does the growth read?
**A.** 6.66% (active)

**Q.** With O=C(NCCCO)c1cc(Cl)ccc1O as the compound, how does the growth read?
**A.** -12.2% (active)

**Q.** Which growth does the source give for CC(=O)Oc1cc2cnc3c4cc(OC(C)=O)c(OC(C)=O)cc4ccc3c2cc1OC(C)=O here?
**A.** -7.77% (active)

**Q.** Which growth does the source give for COc1cc(/C(C#N)=C/c2ccc3c(c2OC)OCO3)cc2c1OCO2 here?
**A.** 9.19% (active)

**Q.** For N[C@H]1CCC[C@@H]1NCCCCN1C(=O)c2cccc3cc([N+](=O)[O-])cc(c23)C1=O, which growth is on record?
**A.** 38.8% (inactive)

**Q.** OB(O)c1ccccc1 was tested. Which growth did it give?
**A.** 110% (inactive)

**Q.** How did the growth turn out when N#CC1=C(NC=O)Oc2c(ccc3ccccc23)C1c1ccccc1 (stereo not given) was run?
**A.** 12% (inactive)

**Q.** Which growth does the source give for N#Cc1ccc(O)c(C2=NCC(c3cccc(Oc4ccccc4)c3)O2)c1 (stereo not given) here?
**A.** 27% (inactive)

**Q.** Which growth does the source give for C=C1CCc2nc(SCC(=O)O)ccc2N1 here?
**A.** 97.3% (inactive)

**Q.** How did the growth turn out when Cc1nc2sc(C(=O)Nc3ccccc3)c(N)c2cc1C(C)O (stereo not given) was run?
**A.** 28.6% (inactive)

**Q.** CCOC(=O)C1C(=O)OC2CCCCC21 (stereo not given) was tested. Which growth did it give?
**A.** 110% (inactive)

**Q.** Which growth does the source give for Cn1c(COC(=O)NCCN2CCOCC2)nc2c(N3CCOCC3)nc(-c3ccccc3)nc21 here?
**A.** -69.1% (active)

**Q.** How did the growth turn out when CCN1C(=O)N(CC)C2C1NN=c1s/c(=C\c3cccc(F)c3)c(=O)n12 (stereo not given) was run?
**A.** -21.8% (active)

**Q.** With COC(=O)CSc1ccc(Cl)cc1 as the compound, how does the growth read?
**A.** 126% (inactive)

**Q.** For COc1ccc(C2=C/C(=C\c3ccc(Cl)cc3)C(=O)N2/N=C/c2ccc(Cl)cc2)cc1, which growth is on record?
**A.** 94.3% (inactive)

**Q.** For COC(CCP(=O)(c1ccccc1)c1ccccc1)(C(=O)c1ccccc1)c1ccccc1 (stereo not given), which growth is on record?
**A.** 54.7% (inactive)
